# Reference: the supplement of paper PMC6411743
# ± gives the standard deviation of the averaged measurements. Targets with the largest changes are over-represented here; the source holds about 5,400 in all.
# Biological target: T1, UniProt Q9NPI1|Q9NPI1-2
# T1 sequence (whole entry): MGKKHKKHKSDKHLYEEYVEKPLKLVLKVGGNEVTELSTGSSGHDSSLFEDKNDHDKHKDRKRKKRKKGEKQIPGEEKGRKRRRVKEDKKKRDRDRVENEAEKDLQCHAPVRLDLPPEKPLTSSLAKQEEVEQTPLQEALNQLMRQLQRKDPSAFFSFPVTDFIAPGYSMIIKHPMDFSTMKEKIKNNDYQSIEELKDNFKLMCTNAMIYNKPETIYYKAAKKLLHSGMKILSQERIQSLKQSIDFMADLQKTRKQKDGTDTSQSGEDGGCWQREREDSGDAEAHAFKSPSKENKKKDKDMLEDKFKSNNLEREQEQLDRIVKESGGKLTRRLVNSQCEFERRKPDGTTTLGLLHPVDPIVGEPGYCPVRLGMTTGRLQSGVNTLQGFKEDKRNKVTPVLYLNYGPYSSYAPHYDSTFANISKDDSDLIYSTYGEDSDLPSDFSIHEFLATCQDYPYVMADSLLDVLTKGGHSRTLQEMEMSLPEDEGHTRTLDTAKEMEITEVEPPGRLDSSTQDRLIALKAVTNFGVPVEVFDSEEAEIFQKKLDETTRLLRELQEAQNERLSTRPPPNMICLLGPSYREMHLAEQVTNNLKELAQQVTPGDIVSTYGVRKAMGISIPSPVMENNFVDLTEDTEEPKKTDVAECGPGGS
# Assay: NP40-soluble protein abundance relative to vehicle (solubility fold change) (ratio); higher = more soluble protein in presence of GTP
# Protocol: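 Solubility proteome profiling in Jurkat crude lysate. Lysate was treated with Mg-GTP (0.1-10 mM) for 10 min at room temperature and 3 min at 37 °C, then solubilised with 0.8% NP40 and benzonase, followed by ultracentrifugation. Proteins were quantified by TMT10 LC-MS/MS; the value is the NP40-soluble abundance relative to the NP40-processed vehicle, from 3 independent experiments.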
structure (smiles),measurement,setting,value
Nc1nc2c(ncn2[C@@H]2O[C@H](COP(=O)(O)OP(=O)(O)OP(=O)(O)O)[C@@H](O)[C@H]2O)c(=O)[nH]1 [guanosine triphosphate],NP40-soluble protein abundance,concentration: 0.1mM,1.09 ± 0.029
same,NP40-soluble protein abundance,concentration: 0.5mM,1.11 ± 0.036
same,NP40-soluble protein abundance,concentration: 1mM,1.22 ± 0.041
same,NP40-soluble protein abundance,concentration: 2mM,1.36 ± 0.098
same,NP40-soluble protein abundance,concentration: 4mM,1.4 ± 0.18
same,NP40-soluble protein abundance,concentration: 6mM,1.47 ± 0.2
same,NP40-soluble protein abundance,concentration: 8mM,1.58 ± 0.32
same,NP40-soluble protein abundance,concentration: 10mM,1.56 ± 0.28
